Assay results reported in PubChem BioAssay (Tox21).
Inconclusive results are not listed. Entries that show only a call come without a potency. Active and inactive are the calls of the source. Calls come from the whole dose curve; as a rule, active = well fitted cell-killing curve with a large enough effect in the repeat runs; inconclusive = weak or mixed curves, or effect the other way; inactive = flat fitted curve, though single readings scatter.

Assay: qHTS assay to identify small molecule agonists of the sonic hedgehog signaling (Shh) pathway - cell viability counter screen (AID 1259366); note: nearly all actives have a fitted effect of over 50% in size
Conditions: NIH/3T3 Gli1-Luc viability, CellTiter-Fluor, 24 h; series mostly up to 92.4 µM
Source text: National Center for Advancing Translational Sciences [NCATS]
NIH Chemical Genomics Center [NCGC]
U.S. Environmental Protection Agency [EPA]
National Institutes of Environmental Health Sciences [NIEHS]
National Toxicology Program [NTP]
U.S. Food and Drug Administration [FDA]
The sonic hedgehog (Shh) pathway is essential for normal embryonic development. Dysregulation of the Shh pathway can cause severe developmental defects in organs. Therefore chemicals that interfere with the pathway are potential developmental toxicants. A cell line designated 3T3Gli1-Luc (DMB/OARSA/CFSAN/FDA, Laurel, MD), a NIH/3T3 derived clone containing stably integrated Gli1-Luc reporter is used to detect chemical interference of the Shh pathway, by changes in the expression of the firefly Luc gene under the control of the Gli1 transcriptional response element. This cell line was used to screen Tox21 libraries for identifying and prioritizing the potential developmental toxicants that interfere Shh pathway. The cytotoxicity of the compounds was tested in parallel by measuring the cell viability using CellTiter-Fluor assay system (Promega, Madison, WI) in the same wells.
Tox21 Assay Protocol Summary:
3T3 Gli1-Luc cells were dispensed at 2,000 per well in 5uL of culture medium into white solid bottom 1536-well plates (Greiner Bio-One, Monroe, NC) using a Multidrop Combi (Thermo Scientific, Waltham, MA) dispenser. The assay plates were incubated at 37 C and 5% CO2 for 4hr, and then 23nL of compounds dissolved in DMSO and positive control were transferred using a Pintool station (Wako, San Diego, CA). The assay plates were incubated at 37C and 5% CO2 for 24hr. For viability read, after 23hr of compound treatment, 1uL of CellTiter-Fluor reagent (Promega Corporation, Madison, WI) was added to each well of the assay plates using Flying Reagent Dispenser (FRD, Aurora Discovery, San Diego, CA) and incubated the assay plates at 37C for 1hr. The fluorescence signal was quantified using a ViewLux plate reader (Perkin Elmer, Shelton, CT).

Question: Which Potency does the source give for OCCN(CCO)CCO here?
Answer: The Potency was “inactive”.

Question: With Nc1ccc(Br)cc1 as the compound, how does the Potency read?
Answer: Its Potency is “inactive”.

Question: For CC(C)OC(=O)Nc1cccc(Cl)c1, which Potency is on record?
Answer: Its Potency is “inactive”.

Question: For Clc1cccc(Cl)c1Cl, which Potency is on record?
Answer: Its Potency is “inactive”.

Question: With Nc1ccccc1C(=O)O as the compound, how does the Potency read?
Answer: The Potency was “inactive”.

Question: With Nc1c(Cl)c(Cl)nc(C(=O)O)c1Cl as the compound, how does the Potency read?
Answer: The Potency was “inactive”.

Question: Which Potency does the source give for c1ccc(-c2ccccc2)cc1 here?
Answer: Its Potency is “inactive”.

Question: With Cc1ccc(N)cc1N as the compound, how does the Potency read?
Answer: Its Potency is “inactive”.

Question: For NCCc1ccc(O)cc1, which Potency is on record?
Answer: The Potency was “inactive”.

Question: With CCCCN(CCCC)SN(C)C(=O)Oc1cccc2c1OC(C)(C)C2 as the compound, how does the Potency read?
Answer: Its Potency is “inactive”.

Question: Which Potency does the source give for CCN(CC)c1ccccc1 here?
Answer: The Potency was “inactive”.

Question: With COP(N)(=O)SC (stereo not given) as the compound, how does the Potency read?
Answer: The Potency was “inactive”.

Question: With O=C1CCCN1 as the compound, how does the Potency read?
Answer: Its Potency is “inactive”.

Question: Which Potency does the source give for CCCN(CCC)c1c([N+](=O)[O-])cc(C(F)(F)F)cc1[N+](=O)[O-] here?
Answer: The Potency was “inactive”.

Question: With c1ccc2c(c1)Oc1ccccc1O2 as the compound, how does the Potency read?
Answer: Its Potency is “inactive”.

Question: With Cc1cc(-c2cc(C)c(N)c(C)c2)cc(C)c1N as the compound, how does the Potency read?
Answer: The Potency was “inactive”.

Question: For [O-][Cl+2]([O-])O, which Potency is on record?
Answer: Its Potency is “inactive”.

Question: With Cc1cc(Cl)ccc1O as the compound, how does the Potency read?
Answer: Its Potency is “inactive”.

Question: With C=CCO as the compound, how does the Potency read?
Answer: The Potency was “inactive”.

Question: With CCc1cccc(C)c1N(C(=O)CCl)C(C)COC (stereo not given) as the compound, how does the Potency read?
Answer: The Potency was “inactive”.

Question: Which Potency does the source give for OC(O)C(Cl)(Cl)Cl here?
Answer: The Potency was “inactive”.

Question: Which Potency does the source give for O=c1ccc(=O)[nH][nH]1 here?
Answer: Its Potency is “inactive”.

Question: For CC(C#N)CCC#N (stereo not given), which Potency is on record?
Answer: Its Potency is “inactive”.

Question: For CCC[N+](=O)[O-], which Potency is on record?
Answer: The Potency was “inactive”.

Question: With Cc1ccccc1O as the compound, how does the Potency read?
Answer: Its Potency is “inactive”.

Question: Which Potency does the source give for O=NN1CCCC1 here?
Answer: The Potency was “inactive”.

Question: Which Potency does the source give for C1CC2OC2CC1C1CO1 (stereo not given) here?
Answer: Its Potency is “inactive”.

Question: With CCOP(=S)(OCC)SCCSCC as the compound, how does the Potency read?
Answer: The Potency was “inactive”.

Question: For CC(C)OC(=O)Nc1ccccc1, which Potency is on record?
Answer: The Potency was “inactive”.

Question: With CCCN(CCC)N=O as the compound, how does the Potency read?
Answer: Its Potency is “inactive”.

Question: For CC(Oc1ccc(Cl)cc1Cl)C(=O)O (stereo not given), which Potency is on record?
Answer: Its Potency is “inactive”.

Question: Which Potency does the source give for O=C(NC(=O)c1c(F)cccc1F)Nc1cc(Cl)c(OC(F)(F)C(F)C(F)(F)F)cc1Cl (stereo not given) here?
Answer: The Potency was “inactive”.

Question: With COC(=O)c1ccccc1C(=O)OC as the compound, how does the Potency read?
Answer: The Potency was “inactive”.

Question: With CCCC1COC(Cn2cncn2)(c2ccc(Cl)cc2Cl)O1 (stereo not given) as the compound, how does the Potency read?
Answer: The Potency was “inactive”.

Question: Which Potency does the source give for O=S(=O)(c1ccc(O)cc1)c1ccc(O)cc1 here?
Answer: Its Potency is “inactive”.

Question: With O=S(=O)(c1ccc(Cl)cc1)c1cc(Cl)c(Cl)cc1Cl as the compound, how does the Potency read?
Answer: The Potency was “inactive”.

Question: For BrCCBr, which Potency is on record?
Answer: The Potency was “inactive”.

Question: Which Potency does the source give for ClCCBr here?
Answer: Its Potency is “inactive”.

Question: For CCNc1nc(NC(C)(C)C)nc(SC)n1, which Potency is on record?
Answer: Its Potency is “inactive”.

Question: For CC(=O)C=C(C)C, which Potency is on record?
Answer: The Potency was “inactive”.
